Data from PubChem BioAssay (NCATS).
Inconclusive results are not listed. Entries that show only a call come without a potency. Calls of active or inactive are those of the source. Calls follow the shape of the dose curve; as a rule, active = well fitted curve in the direction sought with a large enough effect; inconclusive = small, poorly fitted or top-dose-only effect, or another doubt; inactive = no such curve, though single readings can be large; an effect the other way counts as inactive or inconclusive.

Target: Calcium and integrin-binding protein 1 (Homo sapiens) (UniProt Q99828)
Sequence (Q99828 whole entry, looked up): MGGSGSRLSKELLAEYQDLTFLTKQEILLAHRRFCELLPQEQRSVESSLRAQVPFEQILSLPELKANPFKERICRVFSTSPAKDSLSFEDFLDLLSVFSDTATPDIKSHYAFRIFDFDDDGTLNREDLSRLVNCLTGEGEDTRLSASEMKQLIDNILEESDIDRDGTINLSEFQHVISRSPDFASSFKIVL
Test: Primary qHTS for Identification of Calcium Integrin Binding Protein 1 (CIB1) Competitor (AID 1508620);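 also: GST tagged CIB1 binding a fluorescein labelled alphaIIb integrin peptide tracer; top concentration of the series differs between compounds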
Conditions: CIB1-GST / FITC-alphaIIb peptide fluorescence polarization; series mostly up to 114 µM
Summary of the method: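 Fluorescence polarization competition: GST-tagged CIB1 (1 uM final) preincubated with compound 15 min at room temperature, then FITC-labelled alphaIIb peptide (100 nM final) added. After 15 min at room temperature, polarization read at Ex 480/Em 540.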
For `CC(CN(C)C)CN1c2ccccc2CCc2ccccc21` (stereo not given), the outcome was “inactive”.
In the case of `Cc1ncc(COP(=O)(O)O)c(C=O)c1O`, the outcome is reported as “inactive”.
With `CCCOC(=O)c1ccccc1` the outcome was “inactive”.
In the case of `CCCCN(CCCC)CC(O)c1cc(Cl)cc2c1-c1ccc(Cl)cc1/C2=C/c1ccc(Cl)cc1` (stereo not given), the outcome is reported as “inactive”.
In the case of `O=C(O)COc1nn(Cc2ccccc2)c2ccccc12`, the outcome is reported as “inactive”.
For `Cc1cccc(C)c1NC(=O)CN(CC(=O)O)CC(=O)O`, the outcome was “inactive”.
With `O=S(=O)(O)NC1CCCCC1` the outcome was “inactive”.
In the case of `CSc1ccc2c(c1)C(N1CCN(C)CC1)Cc1ccccc1S2` (stereo not given), the outcome is reported as “inactive”.
With `Cc1cc2c(cc1S(N)(=O)=O)S(=O)(=O)CCC2` the outcome was “inactive”.
For `O=C1c2c(O)cccc2Cc2cccc(O)c21`, the outcome was “inactive”.
For `CC(C)(C)C(=O)NCCCC(=O)O`, the outcome was “inactive”.
In the case of `O=Cc1ccccc1C=O`, the outcome is reported as “inactive”.
With `COc1ccc2cc1Oc1cc3c(cc1OC)CC[N+](C)(C)[C@H]3Cc1ccc(cc1)Oc1c(OC)c(OC)cc3c1[C@@H](C2)[N+](C)(C)CC3` the outcome was “inactive”.
For `[Cl][In]([Cl])[Cl]`, the outcome was “inactive”.
In the case of `CC(CN1c2ccccc2Sc2ccccc21)N(C)C` (stereo not given), the outcome is reported as “inactive”.
In the case of `CCOC(=O)[C@H](CCc1ccccc1)N[C@@H](C)C(=O)N1C(=O)N(C)C[C@H]1C(=O)O`, the outcome is reported as “inactive”.

Tested on: not listed separately
Test: Counterscreen qHTS for small molecule stabilizers of the endoplasmic reticulum resident proteome: GLuc-NoTag assay (AID 1508627); also: potency is read from the fitted curve at half-maximal effect
Conditions: Gaussia luciferase NoTag secretion counterscreen, luminescence, thapsigargin 100 nM for final 4 h; series mostly up to 76.4 µM
Summary of the method: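 SH-SY5Y cells stably expressing constitutively secreted GLuc without SERCaMP tag, exposed to compound for 19 hr, then to 100 nM thapsigargin for 4 hr at 37C. Medium luciferase was read by coelenterazine luminescence without lysis.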
With `Cc1cc2nc3c(=O)[nH]c(=O)nc-3n(C[C@H](O)[C@H](O)[C@H](O)CO)c2cc1C` the Potency was “inactive”.
In the case of `CN(C)CCCN1c2ccccc2CCc2ccccc21`, the Potency is reported as “inactive”.
For `CNCCC(Oc1ccc(C(F)(F)F)cc1)c1ccccc1` (stereo not given), the Potency was 44.7 µM (active).

Tested on: not listed separately
Test: Confirmatory qHTS for small molecule stabilizers of the endoplasmic reticulum resident proteome: Secreted ER Calcium Modulated Protein (SERCaMP) assay (AID 1508628); also: nearly all actives have a fitted effect of over 40% in size; also: potency is read from the fitted curve at half-maximal effect
Conditions: SERCaMP secreted luciferase ER calcium/proteostasis reporter; series mostly up to 76.3 µM
Summary of the method: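 We seeded SH-SY5Y-GLuc-SERCaMP cells, added compounds (three concentrations in the primary run, eleven up to 76.6 uM in confirmation), incubated 16 h, depleted ER calcium with thapsigargin, and read luciferase 4 h later.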
With `Cc1cc2nc3c(=O)[nH]c(=O)nc-3n(C[C@H](O)[C@H](O)[C@H](O)CO)c2cc1C` the Potency was “inactive”.
In the case of `CC(C)(C)[C@]1(O)CCN2C[C@H]3c4ccccc4CCc4cccc(c43)[C@@H]2C1`, the Potency is reported as 12.6 µM (active).
In the case of `CNCCC(Oc1ccc(C(F)(F)F)cc1)c1ccccc1` (stereo not given), the Potency is reported as “inactive”.

Tested on: not listed separately
Test: Cell Viability qHTS for small molecule stabilizers of the endoplasmic reticulum resident proteome (AID 1508629);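 also: compound exposure about 46 h in total before the viability read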; also: potency is read from the fitted curve at half-maximal effect;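 as to max response: human SH-SY5Y neuroblastoma cells carrying the GLuc-SERCaMP reporter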
Conditions: cell viability counter-screen, 100 nM thapsigargin for final 4 h
With `Cc1cc2nc3c(=O)[nH]c(=O)nc-3n(C[C@H](O)[C@H](O)[C@H](O)CO)c2cc1C` the max response was 11.4% (inactive).
In the case of `CC(C)(C)[C@]1(O)CCN2C[C@H]3c4ccccc4CCc4cccc(c43)[C@@H]2C1`, the max response is reported as 16.4% (inactive).
In the case of `CNCCC(Oc1ccc(C(F)(F)F)cc1)c1ccccc1` (stereo not given), the Potency is reported as 25.1 µM (active).

Tested on: not listed separately
Test: Primary qHTS for small molecule stabilizers of the endoplasmic reticulum resident proteome: Secreted ER Calcium Modulated Protein (SERCaMP) assay (AID 1508630)
Conditions: SH-SY5Y GLuc-SERCaMP (Gaussia luciferase released on ER calcium loss) secretion, thapsigargin, luminescence; series mostly up to 38.4 µM
Summary of the method: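 GLuc-SERCaMP-expressing SH-SY5Y cells, pretreated 16 h with compound, are challenged with thapsigargin to empty ER calcium stores; after 4 h, coelenterazine is added directly to the medium and luminescence is imaged.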
For `CCN(CC)CCCC(C)Nc1c2ccc(Cl)cc2nc2ccc(OC)cc12` (stereo not given), the Potency was “inactive”.
With `CC1=C(CC(=O)O)c2cc(F)ccc2/C1=C\c1ccc(S(C)=O)cc1` (stereo not given) the Potency was “inactive”.
With `c1ccc(CN(CC2=NCCN2)c2ccccc2)cc1` the Potency was “inactive”.
In the case of `NC(N)=NCCC[C@H](N)C(=O)O`, the Potency is reported as “inactive”.
With `O=C(O)Cc1sc(-c2ccccc2)nc1-c1ccc(Cl)cc1` the Potency was “inactive”.
With `O=C(O)c1ccccn1` the Potency was “inactive”.
In the case of `CN(C)CC[C@@H](c1ccc(Cl)cc1)c1ccccn1`, the Potency is reported as “inactive”.
In the case of `CC(C)(C)c1onc(OCP(=O)(O)O)c1CC(N)C(=O)O` (stereo not given), the Potency is reported as “inactive”.
In the case of `O=C1O[C@H](CO)[C@@H](O)[C@H](O)[C@H]1O`, the Potency is reported as “inactive”.
For `N=c1c[n+](N2CCOCC2)[n-]o1`, the Potency was “inactive”.
For `OCCN1CCN(CCCN2c3ccccc3Sc3ccc(Cl)cc32)CC1`, the Potency was “inactive”.
For `CC(C)NC[C@H](O)c1ccc(O)c(O)c1`, the Potency was “inactive”.
For `COc1ccc2[nH]c(S(=O)Cc3ncc(C)c(OC)c3C)nc2n1` (stereo not given), the Potency was “inactive”.
With `Oc1cccc(O)c1` the Potency was “inactive”.
With `CNCCC(Oc1ccc(C(F)(F)F)cc1)c1ccccc1` (stereo not given) the Potency was “inactive”.
